Source: PubChem
In the library only some 1.7% were active in any assay of this set; here they are far more common.
Vif imaging – blocks HIV Vif function | HEK293T cells, Vif self-association by quenched fluorescence, imaging, 24 h | inhibition, % at 7.49 µM | 0.35% of 340,000 active | AID 602346; in the data active = inhibition above about 50%, passing the limit was not always enough
CFTR F508del cor – correctors of CFTR F508del function in bronchial epithelial cells. CFBE cells, YFP halide quenching; stimulated with forskolin plus potentiator P3; % fluorescence drop versus neutral controls. activity (quench increase), % at 7.58 µM. 0.36% of 350,000 active. AID 720511;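 active = mean added fluorescence quench of at least 8% versus neutral control, with both replicates also reaching 8%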;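 note: cells transiently co-express mutant CFTR-F508del with the halide-sensitive YFP; corrector assay measuring rescue of mutant channel to the surface after 24 h compound exposure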
FGF22 binding – FGF22 (human) thermal shift binding; Q9HCT0; recombinant FGF22 thermal shift, SYPRO orange fluorescence; percent of sucrose octasulfate shift, DMSO zero; activity (Tm shift, normalised), % at 9.99 µM; 1.5% of 340,000 active;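 active = mean Tm shift, scaled 0 neutral to 100 positive control, at about 1.3% or above, every replicate too, limit read from the data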
Target sequence (Q9HCT0 whole entry, looked up): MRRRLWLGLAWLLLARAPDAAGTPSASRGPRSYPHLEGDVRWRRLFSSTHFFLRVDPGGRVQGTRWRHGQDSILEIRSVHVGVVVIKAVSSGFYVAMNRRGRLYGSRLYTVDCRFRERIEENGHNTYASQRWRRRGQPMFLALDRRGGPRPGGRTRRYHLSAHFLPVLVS
Starred values were filed as active, the others as inactive; / = not tested or not shown.

SMILES	Vif imaging	CFTR F508del cor	FGF22 binding
CCNC1(C#N)CCN(Cc2ccccc2)CC1	-4	-3	0
C[C@H]1CN([C@@H](C)CO)C(=O)c2cc(C#CC3(O)CCCC3)cnc2O[C@H]1CN(C)Cc1ccccn1	/	1	0
Cc1ccc(C(=O)NNC(=O)C2CSC3(C)CCC(=O)N23)cc1 (stereo not drawn)	10	0	0
C[C@H](CO)N1C[C@H](C)[C@H](CN(C)Cc2ccc(-c3ccccc3)cc2)Oc2c(NC(=O)C3CC3)cccc2C1=O	/	5	0
C[C@@H]1CCCCO[C@H](CN(C)C(=O)C2CCCCC2)[C@@H](C)CN([C@H](C)CO)C(=O)c2cc(NS(C)(=O)=O)ccc2O1	/	0	0
COc1ccc(NS(=O)(=O)c2ccc3oc(=O)ccc3c2)cc1	-1	1	0
C[C@@H]1CN([C@H](C)CO)C(=O)c2cc(NC(=O)Nc3ccc(F)cc3)ccc2O[C@@H](C)CCCCO[C@H]1CN(C)S(=O)(=O)c1cn(C)cn1	/	-2	/
O=C(Nc1cccc(F)c1)N1C[C@H]2[C@@H](c3ccccc31)[C@H](CO)N2C(=O)c1ccccn1	/	0	0
CO[C@@H]1CN(C)C(=O)c2ccc(NS(=O)(=O)c3cn(C)cn3)cc2OC[C@H](C)NC[C@H]1C	/	-2	0
Clc1ccc(SCc2cc(N3CCOCC3)nc(-c3ccccn3)n2)cc1	-1	8.1*	0
O=C(Nc1ccc(N2CCOCC2)cc1N1CCOCC1)c1ccc([N+](=O)[O-])cc1	5	/	/
CC1(C)CC(NC(=S)NC2CC2)CC(C)(C)N1	-13	-3	43*
O=C(C[C@H]1C=C[C@@H](NS(=O)(=O)c2ccc(F)cc2)[C@@H](CO)O1)NCc1ccncn1	/	-2	0
COc1cc(/C(C)=N/NC(=O)c2ccc(CSc3nncn3C)cc2)cc(OC)c1OC	1	-3	43*
CCc1nnc(NC(=O)CS(=O)(=O)Cc2ccccc2)s1	-11	-1	1.5*
CN1c2ccccc2C(C)(C)C12C=Nc1c(ccc3ccccc13)O2 (stereo not drawn)	5	/	/
C[C@@H]1CN([C@H](C)CO)C(=O)c2cc(NS(=O)(=O)c3cccs3)ccc2O[C@H]1CN(C)Cc1ccc(Oc2ccccc2)cc1	/	-2	0
COc1ccccc1NC(=O)C1=C(C)NC(=O)NC1c1cccs1 (stereo not drawn)	2	-4	0
O=C1c2cccc3c(N4CCCCC4)ccc(c23)C(=O)N1c1ccc(O)cc1	112*	2	0
CC(C)NC(=O)Nc1ccc2c(c1)CC(=O)N([C@H](C)CO)C[C@@H](C)[C@H](CN(C)Cc1ccc(Oc3ccccc3)cc1)O2	/	-2	0
COc1ccc(/C=C/c2c(-c3cccc(C)c3)oc3ccc(N4CCOCC4)cc23)cc1	-4	-1	0
CCCCC(=O)Nc1ccc(C(=O)NCCc2ccc(S(N)(=O)=O)cc2)cc1	-1	1	43*
COC(=O)C1CCCCN1C(=O)c1cc(COc2cccc3cccnc23)on1 (stereo not drawn)	/	-1	0
O=C([C@@H]1[C@@H](CO)[C@@H]2Cn3c(cccc3=O)[C@@H]2N1Cc1ccccc1Cl)N1CCOCC1	/	0	0
CCCCn1c(N)c(N(CC)C(=O)c2cc(CC)c(C)s2)c(=O)[nH]c1=O	55*	3	0
SMILES	Vif imaging	CFTR F508del cor	FGF22 binding
Cc1ccccc1NC(=S)NC1CCCC1	59*	-4	0
C[C@@H]1CN([C@@H](C)CO)C(=O)c2cc(NS(=O)(=O)c3cn(C)cn3)ccc2O[C@@H](C)CCCCO[C@@H]1CN(C)C	/	0	0
O=c1c2ccc([N+](=O)[O-])cc2ncn1CCOc1cccc(Br)c1	3	0	43*
O=C(CCCc1ccccc1)Nc1cccc([N+](=O)[O-])c1	8	1	1
Cc1ccccc1C(=O)N1CCC(C(=O)N2CCN(c3ncccn3)CC2)CC1	1	1	0
Nc1c(C(=O)Nc2ccc(S(=O)(=O)N3CCCC3)cc2)sc2nc3ccc(OC(F)(F)F)cc3cc12	96*	/	/
C[C@@H]1CN([C@H](C)CO)C(=O)c2cc(C#CCN(C)C)cnc2O[C@@H]1CN(C)Cc1ccc(F)cc1	/	-2	0
